Results filed as inconclusive are left out. The source made the active and inactive calls. Calls come from the whole dose curve; as a rule, active = well fitted inhibition curve with a large enough effect; inconclusive = small, poorly fitted or top-dose-only effect; inactive = flat fitted curve, though single readings scatter.
How the values were obtained:
[1] = qHTS profiling for inhibitors of Plasmodium falciparum proliferation (AID 504749); note: nearly all actives have a fitted effect of over 60% in size;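 for activity, negative = inhibition: 0% = DMSO vehicle and full inhibition = artemisinin control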; details: P. falciparum in erythrocytes, SYBR Green DNA, 72 h
Outline: (§1)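 Quantitative HTS: compounds pinned into medium, infected erythrocytes added (0.3% parasitemia, 2.5% hematocrit), 72 h culture at 37 C under 5% CO2. Saponin/Triton lysis with SYBR Green I, overnight RT, then fluorescence read.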

3D7 = assay: as above; details: P. falciparum in erythrocytes, SYBR Green DNA, 72 h; series mostly up to 28.7 µM
Outline: as §1

7G8 = assay: as above; details: P. falciparum in erythrocytes, SYBR Green DNA, 72 h; series mostly up to 28.7 µM
Outline: as §1

AA1029 = assay: as above; details: P. falciparum in erythrocytes, SYBR Green DNA, 72 h; series mostly up to 28.7 µM
Outline: as §1

AS120 = assay: as above; details: P. falciparum in erythrocytes, SYBR Green DNA, 72 h; series mostly up to 28.7 µM
Outline: as §1

ATS189 = assay: as above; details: P. falciparum in erythrocytes, SYBR Green DNA, 72 h; series mostly up to 28.7 µM
Outline: as §1

ATS95 = assay: as above; details: P. falciparum in erythrocytes, SYBR Green DNA, 72 h; series mostly up to 28.7 µM
Outline: as §1

C2A = assay: as above; details: P. falciparum in erythrocytes, SYBR Green DNA, 72 h; series mostly up to 28.7 µM
Outline: as §1

CP185 = assay: as above; details: P. falciparum in erythrocytes, SYBR Green DNA, 72 h; series mostly up to 28.7 µM
Outline: as §1

CP191 = assay: as above; details: P. falciparum in erythrocytes, SYBR Green DNA, 72 h; series mostly up to 28.7 µM
Outline: as §1

CP192 = assay: as above; details: P. falciparum in erythrocytes, SYBR Green DNA, 72 h; series mostly up to 28.7 µM
Outline: as §1

CP194 = assay: as above; details: P. falciparum in erythrocytes, SYBR Green DNA, 72 h; series mostly up to 28.7 µM
Outline: as §1

CP201 = assay: as above; details: P. falciparum in erythrocytes, SYBR Green DNA, 72 h; series mostly up to 28.7 µM
Outline: as §1

CP203 = assay: as above; details: P. falciparum in erythrocytes, SYBR Green DNA, 72 h; series mostly up to 28.7 µM
Outline: as §1

CP211 = assay: as above; details: P. falciparum in erythrocytes, SYBR Green DNA, 72 h; series mostly up to 28.7 µM
Outline: as §1

CP215 = assay: as above; details: P. falciparum in erythrocytes, SYBR Green DNA, 72 h; series mostly up to 28.7 µM
Outline: as §1

CP217 = assay: as above; details: P. falciparum in erythrocytes, SYBR Green DNA, 72 h; series mostly up to 28.7 µM
Outline: as §1

CP237 = assay: as above; details: P. falciparum in erythrocytes, SYBR Green DNA, 72 h; series mostly up to 28.7 µM
Outline: as §1

CP238 = assay: as above; details: P. falciparum in erythrocytes, SYBR Green DNA, 72 h; series mostly up to 28.7 µM
Outline: as §1

CP247 = assay: as above; details: P. falciparum in erythrocytes, SYBR Green DNA, 72 h; series mostly up to 28.7 µM
Outline: as §1

[2] = at 12.8 µM (top of the series), parasite line A
[3] = at 12.8 µM (top of the series), parasite line B
[4] = at 28.7 µM (top of the series), parasite line A
[5] = at 28.7 µM (top of the series), parasite line B
Potency is the fitted concentration of half-maximal effect.

CN/C(=C\[N+](=O)[O-])NCCSCc1csc(CN(C)C)n1
inactive: activity, negative = inhibition [1, 2] 4.23% | activity, negative = inhibition [1, 3] 7.76% | Potency (3D7) | Potency (7G8) | Potency (AA1029) | Potency (AS120) | Potency (ATS189) | Potency (ATS95) | Potency (C2A) | Potency (CP185) | outcome (CP191) | outcome (CP192) | outcome (CP194) | outcome (CP201) | Potency (CP203) | outcome (CP211) | Potency (CP215) | outcome (CP217) | Potency (CP237) | Potency (CP238) | Potency (CP247)

COc1ccc(O)cc1
inactive: activity, negative = inhibition [1, 4] -6.25% | activity, negative = inhibition [1, 5] -15.4% | Potency (3D7) | Potency (7G8) | Potency (AA1029) | Potency (AS120) | Potency (ATS189) | Potency (ATS95) | Potency (C2A) | Potency (CP185) | outcome (CP191) | outcome (CP192) | outcome (CP194) | outcome (CP201) | Potency (CP203) | outcome (CP211) | Potency (CP215) | outcome (CP217) | Potency (CP237) | Potency (CP238)

Cc1ccc(S(=O)(=O)NC(=O)NC2CCCCC2)cc1
inactive: activity, negative = inhibition [1, 4] -9.84% | activity, negative = inhibition [1, 5] 5.26% | Potency (3D7) | Potency (7G8) | Potency (AA1029) | Potency (AS120) | Potency (ATS189) | Potency (ATS95) | Potency (C2A) | Potency (CP185) | outcome (CP191) | outcome (CP192) | outcome (CP194) | outcome (CP201) | Potency (CP203) | outcome (CP211) | Potency (CP215) | outcome (CP217) | Potency (CP237) | Potency (CP238) | Potency (CP247)

Cc1c(NC(C)C)c(=O)n(-c2ccccc2)n1C
inactive: activity, negative = inhibition [1, 4] 8.37% | activity, negative = inhibition [1, 5] 23.5% | Potency (3D7) | Potency (7G8) | Potency (AA1029) | Potency (AS120) | Potency (ATS189) | Potency (ATS95) | Potency (C2A) | Potency (CP185) | outcome (CP191) | outcome (CP192) | outcome (CP194) | outcome (CP201) | Potency (CP203) | outcome (CP211) | Potency (CP215) | outcome (CP217) | Potency (CP237) | Potency (CP238) | Potency (CP247)

CCCCC1(COC(=O)CCC(=O)O)C(=O)N(c2ccccc2)N(c2ccccc2)C1=O
inactive: activity, negative = inhibition [1, 2] 7.36% | activity, negative = inhibition [1, 3] 2.05% | Potency (3D7) | Potency (7G8) | Potency (AA1029) | Potency (AS120) | Potency (ATS189) | Potency (ATS95) | Potency (C2A) | Potency (CP185) | outcome (CP191) | outcome (CP192) | outcome (CP194) | outcome (CP201) | Potency (CP203) | outcome (CP211) | Potency (CP215) | outcome (CP217) | Potency (CP237) | Potency (CP238) | Potency (CP247)

CCCOC(=O)c1ccc(N)cc1
inactive: activity, negative = inhibition [1, 4] -0.392% | activity, negative = inhibition [1, 5] 6.95% | Potency (3D7) | Potency (7G8) | Potency (AA1029) | Potency (AS120) | Potency (ATS189) | Potency (ATS95) | Potency (C2A) | Potency (CP185) | outcome (CP191) | outcome (CP192) | outcome (CP194) | outcome (CP201) | Potency (CP203) | outcome (CP211) | Potency (CP215) | outcome (CP217) | Potency (CP237) | Potency (CP238) | Potency (CP247)

CC(=O)Nc1ccc(OCCOCCOc2ccc(NC(C)=O)cc2)cc1
inactive: activity, negative = inhibition [1, 4] 6.75% | activity, negative = inhibition [1, 5] 13% | Potency (3D7) | Potency (7G8) | Potency (AA1029) | Potency (AS120) | Potency (ATS189) | Potency (ATS95) | Potency (C2A) | Potency (CP185) | outcome (CP191) | outcome (CP192) | outcome (CP194) | outcome (CP201) | Potency (CP203) | outcome (CP211) | Potency (CP215) | outcome (CP217) | Potency (CP237) | Potency (CP238)

CCS(=O)(=O)CCn1c([N+](=O)[O-])cnc1C
inactive: activity, negative = inhibition [1, 2] -2.71% | activity, negative = inhibition [1, 3] -11.1% | Potency (3D7) | Potency (7G8) | Potency (AA1029) | Potency (AS120) | Potency (ATS189) | Potency (ATS95) | Potency (C2A) | Potency (CP185) | outcome (CP191) | outcome (CP192) | outcome (CP194) | outcome (CP201) | Potency (CP203) | outcome (CP211) | Potency (CP215) | outcome (CP217) | Potency (CP237) | Potency (CP238) | Potency (CP247)

CC(C)c1cc2c(cc1S(=O)(=O)O)[C@@]1(C)CCC[C@@](C)(C(=O)O)[C@@H]1CC2
inactive: activity, negative = inhibition [1, 4] 12.2% | activity, negative = inhibition [1, 5] -0.445% | Potency (3D7) | Potency (7G8) | Potency (AA1029) | Potency (AS120) | Potency (ATS189) | Potency (ATS95) | Potency (C2A) | Potency (CP185) | outcome (CP191) | outcome (CP192) | outcome (CP194) | outcome (CP201) | Potency (CP203) | outcome (CP211) | Potency (CP215) | outcome (CP217) | Potency (CP237) | Potency (CP238)

COc1ccc(Cc2cnc(N)nc2N)cc1OC
active: Potency ([1]; parasite line A) 3.55 µM | Potency ([1]; parasite line B) 8.91 µM | Potency (3D7) 7.08 µM
inactive: Potency (7G8) | Potency (AA1029) | Potency (AS120) | Potency (ATS189) | Potency (ATS95) | Potency (C2A) | Potency (CP185) | outcome (CP191) | outcome (CP192) | outcome (CP194) | outcome (CP201) | Potency (CP203) | outcome (CP211) | Potency (CP215) | outcome (CP217) | Potency (CP237) | Potency (CP238) | Potency (CP247)

CCCCCCCC(=O)OCC(O)CO (centres undefined)
inactive: activity, negative = inhibition [1, 4] 0.997% | activity, negative = inhibition [1, 5] -8.07% | Potency (3D7) | Potency (7G8) | Potency (AA1029) | Potency (AS120) | Potency (ATS189) | Potency (ATS95) | Potency (C2A) | Potency (CP185) | outcome (CP191) | outcome (CP192) | outcome (CP194) | outcome (CP201) | Potency (CP203) | outcome (CP211) | Potency (CP215) | outcome (CP217) | Potency (CP237) | Potency (CP238) | Potency (CP247)

O=c1[nH]c(=O)c2ccccc2o1
inactive: activity, negative = inhibition [1, 4] 2.32% | activity, negative = inhibition [1, 5] 10.5% | Potency (3D7) | Potency (7G8) | Potency (AA1029) | Potency (AS120) | Potency (ATS189) | Potency (ATS95) | Potency (C2A) | Potency (CP185) | outcome (CP191) | outcome (CP192) | outcome (CP194) | outcome (CP201) | Potency (CP203) | outcome (CP211) | Potency (CP215) | outcome (CP217) | Potency (CP237) | Potency (CP238)

Cc1c(C(=O)NCCO)[n+](=O)c2ccccc2n1[O-]
inactive: activity, negative = inhibition [1, 4] 8.49% | activity, negative = inhibition [1, 5] -1.36% | Potency (3D7) | Potency (7G8) | Potency (AA1029) | Potency (AS120) | Potency (ATS189) | Potency (ATS95) | Potency (C2A) | Potency (CP185) | outcome (CP191) | outcome (CP192) | outcome (CP194) | outcome (CP201) | Potency (CP203) | outcome (CP211) | Potency (CP215) | outcome (CP217) | Potency (CP237) | Potency (CP238) | Potency (CP247)
